Assay results as given in PubChem BioAssay (EPA / NIEHS).
Inconclusive results are not listed. More than one record can exist for a structure, and the calls need not agree. Active and inactive are the calls of the source. How the source made its calls, unless noted: active means hit-call score of the fitted dose curve at least 0.9, where 1 is the maximum; inactive means score below 0.9.

Key:
[1] = target: Retinoic acid receptor RXR-alpha (Homo sapiens) (UniProt P19793); assay: OT_NURR1_NURR1RXRa_1440: Odyssey Thera (OT) 24-hour HEK293T Protein Complementation Assay for Nurr1/retinoid X receptor (RXR) (AID 2283386; active means hit-call score of the fitted dose curve at least 0.9, where 1 is the maximum)
Retinoic acid receptor RXR-alpha (Homo sapiens), sequence (P19793 whole entry, looked up, the tested form may be a part): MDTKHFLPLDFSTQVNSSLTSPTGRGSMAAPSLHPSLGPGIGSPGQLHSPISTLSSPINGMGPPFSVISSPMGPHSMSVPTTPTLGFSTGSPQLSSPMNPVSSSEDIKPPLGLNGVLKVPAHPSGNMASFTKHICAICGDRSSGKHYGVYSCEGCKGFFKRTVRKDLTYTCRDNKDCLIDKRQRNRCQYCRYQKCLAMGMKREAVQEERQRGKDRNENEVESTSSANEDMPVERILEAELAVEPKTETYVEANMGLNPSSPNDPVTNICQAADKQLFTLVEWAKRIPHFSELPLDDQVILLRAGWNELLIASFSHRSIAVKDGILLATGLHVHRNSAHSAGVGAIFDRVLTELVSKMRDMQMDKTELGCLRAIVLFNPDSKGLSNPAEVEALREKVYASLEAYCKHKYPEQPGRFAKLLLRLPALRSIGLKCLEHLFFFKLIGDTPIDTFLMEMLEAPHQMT
Summary of the method: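 HEK293T cells were dosed with compound and read 24 h later by fluorescence intensity in a protein-fragment complementation format, where Nurr1–RXRα interaction reconstitutes a split reporter. Activity was fitted as gain of signal relative to DMSO baseline.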

[2] = target: Peroxisome proliferator-activated receptor gamma (Homo sapiens) (UniProt P37231); assay: OT_PPARg_PPARgSRC1_0480: Odyssey Thera (OT) 8-hour Protein-Complementation Assay for Peroxisome Proliferator-activated Receptor Gamma / SRC-1 Co-activator (AID 2283387; active means hit-call score of the fitted dose curve at least 0.9, where 1 is the maximum)
Peroxisome proliferator-activated receptor gamma (Homo sapiens), sequence (P37231 whole entry, looked up, the tested form may be a part): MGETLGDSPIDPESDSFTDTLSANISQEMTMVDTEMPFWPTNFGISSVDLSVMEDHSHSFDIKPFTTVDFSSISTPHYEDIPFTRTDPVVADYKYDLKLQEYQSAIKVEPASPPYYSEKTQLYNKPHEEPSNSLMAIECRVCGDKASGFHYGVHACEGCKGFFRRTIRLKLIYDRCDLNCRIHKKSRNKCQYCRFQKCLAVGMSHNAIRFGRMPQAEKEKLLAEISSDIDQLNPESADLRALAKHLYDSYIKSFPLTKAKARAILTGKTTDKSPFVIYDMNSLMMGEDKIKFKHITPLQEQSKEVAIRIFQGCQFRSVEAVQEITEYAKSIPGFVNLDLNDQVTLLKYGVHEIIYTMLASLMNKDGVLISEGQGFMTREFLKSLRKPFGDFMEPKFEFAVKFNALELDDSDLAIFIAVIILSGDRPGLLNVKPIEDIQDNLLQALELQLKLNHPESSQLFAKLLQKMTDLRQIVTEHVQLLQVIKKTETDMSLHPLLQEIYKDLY
Summary of the method: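 Protein-fragment complementation of split Venus YFP reports PPARg/SRC-1 interaction in HEK293T (transfected 48 h before treatment), exposed 8 h. Readout: N/C fluorescence ratio at 488 nm from imaging, Draq5 for segmentation, positive fit relative to DMSO.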

[3] = target: Peroxisome proliferator-activated receptor gamma (Homo sapiens) (UniProt P37231); assay: OT_PPARg_PPARgSRC1_1440: Odyssey Thera (OT) 24-hour Protein-Complementation Assay for Peroxisome Proliferator-activated Receptor Gamma/ SRC-1 Co-activator (AID 2283388; active means hit-call score of the fitted dose curve at least 0.9, where 1 is the maximum)
Summary of the method: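 HEK293T transiently transfected with PPARg/SRC-1 split-Venus YFP fusions 48 h before dosing, then treated 24 h at 37C. Fixed cells imaged; nuclear/cytoplasmic 488 nm fluorescence ratio, gain of signal versus DMSO.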

[4] = CEETOX_H295R_OHPREG: CeeTox H295R High-throughput Steroidogenesis Assay for OH-Pregnenolone (OHPREG) (AID 2283434); conditions: actives raise or lower the signal
Summary of the method: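 H295R cells pre-stimulated 48 h with 10 uM forskolin, then exposed 48 h to chemical in 0.1% DMSO. 17alpha-hydroxypregnenolone in medium quantified by MTBE extraction and HPLC-MS/MS; bidirectional fit versus DMSO, viability checked by MTT.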

[5] = CEETOX_H295R_OHPROG: CeeTox H295R High-throughput Steroidogenesis Assay for OH-Progesterone (OHPROG) (AID 2283435); conditions: actives raise or lower the signal
Summary of the method: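 H295R human adrenal cells were prestimulated 48 h with 10 uM forskolin, then exposed 48 h to test chemical (0.1% DMSO final). 17alpha-hydroxyprogesterone in medium was measured by HPLC-MS/MS after MTBE extraction; bidirectional fitting vs DMSO.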

[6] = CEETOX_H295R_ANDR: CeeTox H295R High-throughput Steroidogenesis Assay for Androstenedione (ANDR) (AID 2283436); conditions: actives raise or lower the signal
Summary of the method: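 H295R cells, following OECD 456 with minor changes, exposed to chemicals for 48 h. Androstenedione in the medium was quantified by HPLC-MS/MS after MTBE extraction. Fitting was bidirectional versus DMSO; chemicals were diluted until MTT viability was ≥70%.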

[7] = CEETOX_H295R_PROG: CeeTox H295R High-throughput Steroidogenesis Assay for Progesterone (PROG) (AID 2283442); conditions: actives raise or lower the signal;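 on AC50: human H295R adrenal cells primed with 10 µM forskolin before dosing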
Summary of the method: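 H295R adrenal cells prestimulated 48 h with 10 uM forskolin, then exposed 48 h to test chemical in 0.1% DMSO. Progesterone in medium quantified by HPLC-MS/MS after MTBE extraction; viability checked by MTT in same wells.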

[8] = read-out: Tumor necrosis factor receptor superfamily member 6 (Homo sapiens) (UniProt P25445); assay: LTEA_HepaRG_FAS: Life Technologies and Expression Analysis (LTEA) Assay for Fas cell surface death receptor (FAS) using HepaRG (AID 2283447); conditions: mRNA level, 48 h; actives raise or lower the signal
Summary of the method: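 Differentiated HepaRG cells in serum-free induction medium were exposed 48 h to 8 half-log concentrations up to 100 uM in 0.5% DMSO, in duplicate. FAS mRNA was measured by qRT-PCR normalised to ACTB, GAPDH and POLR2A; bidirectional fit versus DMSO.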

[9] = read-out: Fatty acid synthase (Homo sapiens) (UniProt P49327); assay: LTEA_HepaRG_FASN: Life Technologies and Expression Analysis (LTEA) Assay for Fatty Acid Synthase (FASN) using HepaRG (AID 2283448); conditions: mRNA level, 48 h; actives raise or lower the signal
Summary of the method: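 Differentiated human HepaRG cells were exposed for 48 h in serum-free induction medium to eight half-log concentrations up to 100 uM in 0.5% DMSO, in duplicate. FASN mRNA was quantified by TaqMan qRT-PCR, normalized to ACTB/GAPDH/POLR2A, and fitted bidirectionally against DMSO.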

[10] = read-out: Cyclin D2 (CCND2), CCND2 (gene 894); assay: LTEA_HepaRG_CCND2: Life Technologies and Expression Analysis (LTEA) Assay for Cyclin D2 (CCND2) using HepaRG (AID 2283449); conditions: mRNA level, 48 h; actives raise or lower the signal;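 further: CCND2 transcript measured by TaqMan qRT-PCR and normalised to three housekeeping genes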
Summary of the method: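 Chemicals in 0.5% DMSO, eight half-log concentrations from 100 uM top, were applied in duplicate for 48 h to human HepaRG cells in serum-free induction medium. CCND2 mRNA by TaqMan qRT-PCR, normalised to ACTB/GAPDH/POLR2A; bidirectional fit versus DMSO.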

[11] = read-out: Cyclin D1 (CCND1), CCND1 (gene 595); assay: LTEA_HepaRG_CCND1: Life Technologies and Expression Analysis (LTEA) Assay for Cyclin D1 (CCND1) using HepaRG (AID 2283451); conditions: mRNA level, 48 h; actives raise or lower the signal
Summary of the method: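 Differentiated HepaRG cells exposed 48 h in serum-free induction medium to eight half-log concentrations from 100 uM top, 0.5% DMSO, duplicates. CCND1 mRNA measured by Fluidigm TaqMan qRT-PCR, normalised to ACTB, GAPDH, POLR2A; bidirectional fit.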

[12] = read-out: catalase (CAT), CAT (gene 847); assay: LTEA_HepaRG_CAT: Life Technologies and Expression Analysis (LTEA) Assay for catalase (CAT) using HepaRG (AID 2283452); conditions: mRNA level, 48 h; actives raise or lower the signal
Summary of the method: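 HepaRG cells in serum-free induction medium, 0.5% DMSO vehicle, exposed 48 h in duplicate over 8 half-log concentrations from 100 uM. CAT mRNA measured by qRT-PCR, normalized to ACTB, GAPDH, POLR2A; bidirectional fit versus DMSO.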

[13] = read-out: flavin-containing dimethylaniline monooxygenases 3 (FMO3), FMO3 (gene 2328); assay: LTEA_HepaRG_FMO3: Life Technologies and Expression Analysis (LTEA) Assay for flavin-containing dimethylaniline monooxygenases 3 (FMO3) using HepaRG (AID 2283453); conditions: mRNA level, 48 h; actives raise or lower the signal
Summary of the method: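 HepaRG, 48 h exposure, 8-pt half-log series from 100 uM, 0.5% DMSO vehicle, duplicates; FMO3 transcript by Fluidigm TaqMan qRT-PCR, housekeeping-normalized; gain/loss fit vs DMSO.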

[14] = read-out: Cyclin Dependent Kinase Inhibitor 1A (CDKN1A), CDKN1A (gene 1026); assay: LTEA_HepaRG_CDKN1A: Life Technologies and Expression Analysis (LTEA) Assay for Cyclin Dependent Kinase Inhibitor 1A (CDKN1A) using HepaRG (AID 2283450); conditions: mRNA level, 48 h; actives raise or lower the signal
Summary of the method: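 Differentiated HepaRG cells in serum-free induction medium, exposed 48 h in duplicate to eight half-log concentrations up to 100 uM in 0.5% DMSO. mRNA measured by TaqMan qRT-PCR, normalized to ACTB, GAPDH, POLR2A; bidirectional fit versus DMSO.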

[15] = CEETOX_H295R_11DCORT: CeeTox H295R High-throughput Steroidogenesis Assay for 11-Deoxycortisol (11DCORT) (AID 2283432); conditions: actives raise or lower the signal
Summary of the method: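 Human adrenal H295R cells were prestimulated with 10 uM forskolin for 48 h, then exposed to test chemical (0.1% DMSO final) for 48 h. Medium 11-deoxycortisol was quantified by MTBE extraction and HPLC-MS/MS; bidirectional fitting relative to DMSO.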

[16] = CEETOX_H295R_CORTIC: CeeTox H295R High-throughput Steroidogenesis Assay for Corticosterone (CORTIC) (AID 2283437); conditions: actives raise or lower the signal;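 further: corticosterone secreted into medium quantified by mass spectrometry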
Summary of the method: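 H295R adrenal cells prestimulated 48 hours with 10 uM forskolin, then exposed 48 hours to chemical in 0.1% DMSO. Corticosterone in medium measured by HPLC-MS/MS after MTBE extraction; MTT viability in the same wells; bidirectional fit versus DMSO.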

[17] = CEETOX_H295R_CORTISOL: CeeTox H295R High-throughput Steroidogenesis Assay for Cortisol (AID 2283438); conditions: actives raise or lower the signal;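 further: cortisol secreted into medium quantified by LC-MS/MS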
Summary of the method: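 H295R human adrenal cells were prestimulated 48 h with 10 uM forskolin, then exposed 48 h to test chemical (0.1% DMSO final). Medium cortisol was quantified by HPLC-MS/MS after MTBE extraction; bidirectional fitting relative to DMSO baseline.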

[18] = CEETOX_H295R_DOC: CeeTox H295R High-throughput Steroidogenesis Assay for DOC (AID 2283439); conditions: actives raise or lower the signal
Summary of the method: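 H295R adrenal cells prestimulated 48 h with 10 uM forskolin, then exposed 48 h to test chemical (0.1% DMSO final). Medium 11-deoxycorticosterone extracted with MTBE, quantified by HPLC-MS/MS; bidirectional fit versus DMSO baseline; MTT viability in same wells.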

[19] = CEETOX_H295R_ESTRADIOL: CeeTox H295R High-throughput Steroidogenesis Assay for Estradiol (AID 2283440); conditions: actives raise or lower the signal;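 further: estradiol secreted into medium quantified by LC-MS/MS after dansyl derivatisation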
Summary of the method: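 H295R cells pre-stimulated 48 h with 10 uM forskolin, then exposed 48 h to chemical in 0.1% DMSO. Medium estradiol quantified by MTBE extraction, dansyl derivatisation and HPLC-MS/MS; bidirectional fit versus DMSO; MTT viability required >/=70%.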

[20] = CEETOX_H295R_ESTRONE: CeeTox H295R High-throughput Steroidogenesis Assay for Estrone (AID 2283441); conditions: actives raise or lower the signal;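 further: estrone secreted into medium measured by LC-MS/MS after dansyl derivatization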
Summary of the method: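 H295R cells; 48 h forskolin (10 uM) prestimulation; 48 h compound exposure, 0.1% DMSO final. Medium estrone: MTBE extraction, dansyl derivatization, HPLC-MS/MS. Bidirectional fit vs DMSO.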

Measured: AC50

Fatty acid synthase (Homo sapiens), sequence (P49327 whole entry, looked up): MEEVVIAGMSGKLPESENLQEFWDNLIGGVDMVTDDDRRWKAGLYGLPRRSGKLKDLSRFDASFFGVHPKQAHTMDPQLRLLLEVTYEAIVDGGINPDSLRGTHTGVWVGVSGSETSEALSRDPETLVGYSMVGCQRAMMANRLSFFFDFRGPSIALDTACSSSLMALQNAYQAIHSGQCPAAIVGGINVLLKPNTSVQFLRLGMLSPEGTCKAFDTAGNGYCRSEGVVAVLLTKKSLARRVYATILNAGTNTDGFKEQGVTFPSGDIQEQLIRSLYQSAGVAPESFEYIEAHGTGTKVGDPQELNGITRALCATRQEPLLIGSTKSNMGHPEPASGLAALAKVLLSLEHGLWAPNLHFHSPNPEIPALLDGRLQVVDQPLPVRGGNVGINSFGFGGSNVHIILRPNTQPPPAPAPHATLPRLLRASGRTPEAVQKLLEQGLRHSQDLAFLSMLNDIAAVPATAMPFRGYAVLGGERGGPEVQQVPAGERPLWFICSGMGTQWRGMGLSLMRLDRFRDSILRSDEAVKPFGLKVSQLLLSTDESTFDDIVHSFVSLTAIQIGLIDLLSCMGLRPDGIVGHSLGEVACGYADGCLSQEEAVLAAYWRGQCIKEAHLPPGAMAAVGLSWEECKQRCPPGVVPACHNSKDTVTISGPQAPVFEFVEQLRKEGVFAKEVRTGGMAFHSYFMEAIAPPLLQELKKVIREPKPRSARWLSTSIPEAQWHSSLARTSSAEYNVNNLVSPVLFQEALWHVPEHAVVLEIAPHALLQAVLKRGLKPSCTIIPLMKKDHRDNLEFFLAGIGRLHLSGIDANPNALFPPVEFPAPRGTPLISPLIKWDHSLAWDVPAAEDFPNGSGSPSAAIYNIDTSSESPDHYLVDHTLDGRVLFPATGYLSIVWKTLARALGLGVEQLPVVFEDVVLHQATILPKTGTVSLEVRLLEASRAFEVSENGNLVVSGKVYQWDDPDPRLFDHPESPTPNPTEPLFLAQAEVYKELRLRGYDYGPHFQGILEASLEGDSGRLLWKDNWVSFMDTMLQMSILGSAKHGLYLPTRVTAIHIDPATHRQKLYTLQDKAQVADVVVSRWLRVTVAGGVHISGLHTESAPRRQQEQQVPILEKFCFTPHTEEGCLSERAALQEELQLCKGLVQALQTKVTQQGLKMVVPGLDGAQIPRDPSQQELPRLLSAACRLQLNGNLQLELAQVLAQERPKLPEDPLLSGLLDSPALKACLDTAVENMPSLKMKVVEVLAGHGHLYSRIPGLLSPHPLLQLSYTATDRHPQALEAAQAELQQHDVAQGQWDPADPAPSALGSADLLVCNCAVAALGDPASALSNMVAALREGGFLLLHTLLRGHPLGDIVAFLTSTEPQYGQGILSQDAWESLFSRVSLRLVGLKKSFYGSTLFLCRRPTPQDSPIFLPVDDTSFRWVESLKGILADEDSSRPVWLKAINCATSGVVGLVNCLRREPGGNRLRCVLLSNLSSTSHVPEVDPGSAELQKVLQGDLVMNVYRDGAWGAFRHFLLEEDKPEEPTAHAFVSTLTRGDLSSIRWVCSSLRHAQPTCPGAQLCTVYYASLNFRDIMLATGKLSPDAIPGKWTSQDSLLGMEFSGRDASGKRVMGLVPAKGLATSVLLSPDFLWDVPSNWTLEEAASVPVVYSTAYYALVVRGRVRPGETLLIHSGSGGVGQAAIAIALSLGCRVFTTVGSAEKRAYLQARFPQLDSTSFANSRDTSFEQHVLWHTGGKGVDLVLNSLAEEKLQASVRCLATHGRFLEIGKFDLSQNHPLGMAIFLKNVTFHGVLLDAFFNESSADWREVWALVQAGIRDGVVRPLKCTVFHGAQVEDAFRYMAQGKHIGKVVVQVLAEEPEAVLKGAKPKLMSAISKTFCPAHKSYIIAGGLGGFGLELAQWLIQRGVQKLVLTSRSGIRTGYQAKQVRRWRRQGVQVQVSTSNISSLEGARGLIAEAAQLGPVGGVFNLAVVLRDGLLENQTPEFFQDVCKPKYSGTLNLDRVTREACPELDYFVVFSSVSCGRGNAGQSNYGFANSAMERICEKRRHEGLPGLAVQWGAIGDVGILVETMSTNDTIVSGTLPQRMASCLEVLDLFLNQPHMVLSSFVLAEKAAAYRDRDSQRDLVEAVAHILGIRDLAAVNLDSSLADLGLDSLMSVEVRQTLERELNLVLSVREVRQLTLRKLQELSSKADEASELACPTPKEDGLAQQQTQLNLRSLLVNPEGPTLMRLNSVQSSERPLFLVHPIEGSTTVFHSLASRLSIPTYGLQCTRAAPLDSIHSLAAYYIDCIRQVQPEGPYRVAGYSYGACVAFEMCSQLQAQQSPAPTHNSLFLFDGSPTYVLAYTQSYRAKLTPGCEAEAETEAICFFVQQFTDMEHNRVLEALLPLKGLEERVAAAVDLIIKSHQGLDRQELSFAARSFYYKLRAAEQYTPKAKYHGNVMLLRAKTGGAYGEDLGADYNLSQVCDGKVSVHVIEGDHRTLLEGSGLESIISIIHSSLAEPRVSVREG

O=C(O)c1cccc(N(Cc2cccnc2)c2ccc(OC(F)F)c(OC(F)F)c2)c1
active: [1] 32.4 µM | [5] 7.82 µM | [9] 81.3 µM | [10] 0.00643 µM
inactive: [2] | [3] | [4] | [6] | [7] | [8] | [11] | [12] | [13]

CCCC(=O)OCC
inactive: [1] | [2] | [3] | [8] | [9] | [10] | [14] | [11] | [12] | [13]

Nc1cccc(N)c1
inactive: [1] | [2] | [3] | [8] | [9] | [10] | [14] | [11] | [12] | [13]

Cc1ccc(N)cc1O
active: [1] 50 µM | [5] 39.8 µM | [19] 40.9 µM | [7] 50 µM | [9] 26.3 µM
inactive: [1] | [2] | [3] | [15] | [4] | [6] | [16] | [17] | [18] | [20] | [8] | [10] | [11] | [12] | [13]

CCCCCCCCO
inactive: [1] | [2] | [3] | [15] | [5] | [17] | [18] | [20] | [7] | [8] | [9] | [10] | [14] | [11] | [12] | [13]

C=CC(=C)CCC=C(C)C
inactive: [1] | [2] | [3] | [8] | [9] | [10] | [14] | [11] | [12] | [13]

COc1ccc(/C=C/S(=O)(=O)NC(=O)c2ccc(C)cc2Cl)cc1
active: [1] 29 µM | [3] 60.6 µM | [5] 17.7 µM
inactive: [2] | [15] | [4] | [16] | [17] | [18] | [7] | [8] | [9] | [10] | [14] | [11] | [12] | [13]

CC(C)CCCCCCOC(=O)c1ccc(C(=O)OCCCCCCC(C)C)c(C(=O)OCCCCCCC(C)C)c1
inactive: [1] | [2] | [3] | [8] | [9] | [10] | [14] | [11] | [12] | [13]
